LRH-1 inv ag: LRH-1 (NR5A2) inverse agonists, primary screen, cell-based, luminescence, HEK293T, StAR-luciferase reporter. Nuclear receptor subfamily 5 group A member 2 (Homo sapiens), O00482. LRH-1 transfected, 24 h. inhibition, % at 3.6 µM. 360,000 compounds, 0.13% hits. AID 602396, 2012;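 active = inhibition above the mean inhibition of all tested compounds plus 3 SD, cut at about 73% in these data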;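 note: 0% = DMSO wells and 100% = reporter-only cells lacking LRH-1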
NCOA1 inh: SRC1 coactivator transcriptional activity inhibitors, primary screen, cell-based, luminescence; Nuclear receptor coactivator 1 (Homo sapiens), Q15788; HEK293 GAL4-SRC1 luciferase reporter; inhibition, % at 3.6 µM; 360,000 compounds, 0.12% hits;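 active = inhibition above the campaign mean plus 3 SD, with each screening campaign given its own cutoff, cut at about 60% in these data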;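 note: 0% = DMSO treated cells and 100% = gossypol at 36 µM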
Gli-Sufu block: Gli-Sufu pathway antagonists, primary screen, luciferase luminescence, Sufu-KO-LIGHT cells, uHTS | Sufu-KO-LIGHT fibroblasts, Gli luciferase reporter luminescence | inhibition, % at 5 µM | 340,000 compounds, 0.74% hits | AID 588413, 2011;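 active = inhibition above about 55%, limit read from the data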;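 note: 0% = DMSO-treated cells and 100% = wells with medium but no cells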
SRC2 inh: inhibition of GAL4-SRC2 driven luciferase reporter, primary screen, SRC2 inhibitor project, cell-based, luminescence; Nuclear receptor coactivator 2 (Homo sapiens), Q15596; HEK293 GAL4-SRC2 luciferase reporter; inhibition, % at 9 µM; 370,000 compounds, 0.17% hits; AID 651957, 2012;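 active = inhibition above the mean inhibition of all tested compounds plus 3 SD, set per campaign, cut at about 52% in these data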;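 note: 0% = DMSO treated cells and 100% = cells given Gossypol at 36 µM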
SRC3 inh: SRC3 coactivator transcriptional activity inhibitors, primary screen, cell-based, luminescence; Nuclear receptor coactivator 3 (Homo sapiens), Q9Y6Q9; HEK293 GAL4-SRC3 luciferase reporter; inhibition, % at 3.6 µM; 360,000 compounds, 0.17% hits;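 active = inhibition above a per-campaign cutoff, the mean of all compounds plus 3 SD, cut at about 60% in these data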;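 note: 0% = DMSO-treated cells and 100% = gossypol-treated cells at 36 µM; higher means less SRC3-driven luciferase light from the GAL4 reporter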
Gli-Sufu confirm: Gli-SUFU pathway antagonists, confirmation, single concentration, luciferase luminescence, Sufu-KO-LIGHT cells | shares compounds with Gli-Sufu block | Gli luciferase reporter | inhibition, % at 5 µM | 2,500 compounds, 40% hits | AID 602428, 2012;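 active = mean inhibition at 5 µM reaching about 45%, limit read from the data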;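 note: plate controls were DMSO-treated cells for no effect and wells lacking cells for full effect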
Gli cytotox: cytotoxicity in Sufu-KO-LIGHT cells, confirmation, cytotoxicity control for Gli-SUFU antagonist project, cell-based, ATP luminescence, single concentration | shares compounds with Gli-Sufu block | cytotoxicity, % at 5 µM | 2,500 compounds, 32% hits;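 active = mean cytotoxicity at 5 µM above about 25%, limit read from the data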;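 note: cells exposed to compound overnight for roughly 16 to 18 hours; plate controls were DMSO wells with cells for no effect and medium without cells for full effect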
Wnt3a counter: Wnt3a reporter signal inhibition, confirmation, counter-screen for Gli-SUFU antagonist project, Wnt-LIGHT cells, luminescence, single concentration; 2,500 compounds, 20% hits; shares compounds with Gli-Sufu block; Wnt3a-driven luciferase reporter; inhibition, % at 6.25 µM;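 active = mean inhibition above about 25%, limit read from the data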
* hit, by the source's call; · = no result shown; ! = not active in a repeat. Shown are actives, neighbours in structure and some others; about 0.83% of the full set was active somewhere.

SMILES	LRH-1 inv ag	NCOA1 inh	Gli-Sufu block	SRC2 inh	SRC3 inh	Gli-Sufu confirm	Gli cytotox	Wnt3a counter
COCCCNC(=O)C[C@H]1C[C@@]2(C(=O)OC)C(=C[C@H](C(C)C)O[C@@H]2C2CC2)N(CCC2=CCCCC2)C1=O	·	·	·	1.2	·	·	·	·
COc1ccc(O)c(C(=O)c2cnc3c(c2)c(=O)[nH]c(=O)n3C)c1	-18.5	0.5	56.6*	0.6	6.9	27.5	6.6	33.2*
COC(=O)c1sc(NC(=O)c2cc(-c3ccccc3)nc3ccccc23)c(C#N)c1C	6.6	13.3	69.1*	7.3	32.7	81.7*	30.9*	62.3*
CCOc1cc(/C=N/NC(=O)c2cccnc2)ccc1O	37.7	10.5	1.8	-7.5	7.3	·	·	·
CC(COc1ccc(C(F)(F)F)cc1)CN1CCC(C(O)(c2ccccc2)c2ccccc2)CC1 (stereo not drawn)	·	·	·	17.5	·	·	·	·
COc1ccc(-n2nnc3c(SCC(=O)NCc4ccco4)ncnc32)cc1	-27.0	-6.4	97.8*	1.4	1.9	20.7	6.0	11.8
CN1CCN(S(=O)(=O)c2ccc3c(c2)OCCO3)CC1	13.4	3.7	-5.1	-5.5	8.0	·	·	·
O=C(CN1C(=O)COc2ccc(S(=O)(=O)N3CCCCC3)cc21)NCc1ccc(Cl)cc1	-15.2	15.3	59.4*	-3.2	-10.0	7.9	25.1*	-28.6
C[C@@H]1COC(=O)[C@H](NC(=O)OCC2c3ccccc3-c3ccccc32)C/C=C\C[C@@H](CC(=O)N[C@@H](CO)Cc2ccccc2)C(=O)N1	2.9	-17.8	58.6*	-2.0	6.7	56.8*	19.3	-59.1
Cc1cc(-n2c(C)cc(C(=O)COc3cccnc3[N+](=O)[O-])c2C)no1	6.1	-9.7	0.5	-12.1	6.3	·	·	·
COc1ccc(CN(C)Cc2nc(Cc3cccc(F)c3)no2)c2cccnc12	32.4	18.6	62.7*	23.1	28.0	54.3*	17.6	26.7*
COc1ccc(NS(=O)(=O)c2ccc3c(c2)OCCO3)cc1OC	65.9	16.9	65.9*	39.1	26.1	59.8*	29.0*	30.4*
COc1cc(C2C3=C(COC3=O)Oc3cc4c(cc32)OCO4)cc(OC)c1O (stereo not drawn)	30.9	3.1	50.1	14.3	12.9	66.8*	64.0*	11.8
COC(=O)[C@]12C[C@H](CC(=O)NCc3ccc(C)o3)C(=O)N(Cc3ccco3)C1=C[C@H](COCc1ccccc1)O[C@@H]2C	·	·	·	1.4	·	·	·	·
CCCCCCCCN1C(=O)[C@@H](CC(=O)N2CCCCC2)C[C@@]2(C(=O)OC)C1=C[C@H](C(C)C)O[C@@H]2C1CC1	·	·	·	28.4	·	·	·	·
CC(C)NC(=O)c1ccc(CN2CCC(Cc3ccccc3)CC2)cc1	0.5	8.3	29.8	4.1	-0.3	·	·	·
CC(C)[C@H]1COCCS(=O)(=O)N1Cc1ccccc1-c1cccc2c1oc1ccccc12	-6.9	-10.0	92.8*	-8.9	17.9	23.5	6.5	-39.9
COc1cccc(C(=O)Nc2cc([N+](=O)[O-])ccc2N2CCN(C)CC2)c1	21.5	-2.5	53.9	-8.4	6.2	15.6	0.8	-27.2
CCOC(=O)C1CCCN(S(=O)(=O)c2ccc(S(=O)(=O)N(CC)CC)cc2)C1 (stereo not drawn)	43.3	7.2	77.5*	17.4	25.9	74.5*	32.4*	9.2
C=C1C(=O)[C@@]23[C@H](O)C[C@@H]4C(C)(C)CC[C@H](O)[C@]4(C)[C@@H]2C[C@H](O)[C@@H]1[C@H]3O	26.9	12.0	27.5	50.0	-4.3	·	·	·
COc1ccc(CN2CCSCC2)c(OC)c1C	0.9	1.6	58.9*	-21.9	5.9	16.9	13.2	-6.6
Cc1cc2c(NCCc3ccccc3)ncnc2s1	-52.8	-26.5	·	7.2	-41.3	·	·	·
Cc1ccc(NC(=O)CSc2ccc3c(c2)OCCO3)c(O)c1	44.9	-2.9	73.2*	17.8	31.3	69.3*	42.6*	51.4*
Cc1ccc(OCc2nnc(SCC(=O)Nc3ccc(S(N)(=O)=O)cc3)n2-c2ccc(Cl)cc2)cc1	·	·	·	-0.8	·	·	·	·
CC(C)(C)OC(=O)n1cc(-c2ccccc2)c2c(-c3ccccc3)c(O)ccc21	·	·	·	10.3	·	·	·	·
SMILES	LRH-1 inv ag	NCOA1 inh	Gli-Sufu block	SRC2 inh	SRC3 inh	Gli-Sufu confirm	Gli cytotox	Wnt3a counter
COc1ccc(S(=O)(=O)N2CCCC(C(=O)N3CCOCC3)C2)cc1C (stereo not drawn)	6.7	-5.4	99.0*	11.0	13.0	24.8	16.9	3.5
CCCC/C=C1/[C@@H](c2ccc(Cl)cc2)N(Cc2ccc3c(c2)OCO3)C2=N[C@@H](c3ccccc3)CC(=O)N21	·	·	·	-2.3	·	·	·	·
CCN1CCN(C(=O)C2CCCN(c3ncnc4c3nc3n4CCCCC3)C2)CC1 (stereo not drawn)	-2.1	5.2	50.2	3.3	8.9	11.9	-0.8	2.9
CC(NC(=O)c1ccccc1Cl)C1CC2CCC1C2 (stereo not drawn)	1.7	11.5	5.6	-8.1	-10.8	·	·	·
CCOc1ccc(-n2c(SCC(=O)Nc3ccccc3-c3ccccc3)nnc2-c2cccs2)cc1	·	·	·	8.8	·	·	·	·
CN1CCN(C(=O)CCNC(=O)Cn2ccc3ccccc3c2=O)CC1	6.2	-2.9	99.5*	-41.1	-9.1	9.5	1.9	-8.8
CC(C)CN1C(=O)[C@@]2(CC(=O)N(C)C2c2ccccc2)c2cc(-n3cc(CCc4ccccc4)nn3)ccc21 (stereo partly drawn)	·	·	·	8.4	·	·	·	·
Cc1ccc2[nH]c3c(N4CCOCC4)ncnc3c2c1	-18.9	-27.9	19.0	-66.2	1.8	·	·	·
COc1ccc(-c2nc(CCl)cs2)cc1OC	-10.3	-0.6	60.3*	-18.6	9.9	10.1	16.1	-14.8
Cc1nc2ncccn2c1-c1csc(Nc2ccc(S(N)(=O)=O)cc2)n1	20.0	16.5	3.7	22.0	8.4	·	·	·
Cc1cc(C)cc(NC(=S)NC(=O)Cc2ccccc2)c1	17.4	8.4	60.5*	-14.9	11.9	11.7	22.7	0.4
Cc1ccc(S(=O)(=O)N2C[C@@H]3CCCC[C@@H]3[C@@H](C)[C@H]2c2cn(Cc3ccccc3)c3ncccc23)cc1	8.6	53.3	78.5*	-13.6	34.4	85.8*	39.9*	32.6*
CCN(CC)C(=O)CC[C@H]1CC[C@]2(CCCN(Cc3cccnc3)C2)O1	·	·	·	7.6	·	·	·	·
CCCCCn1c(=N)n(CC(O)COc2ccccc2OC)c2ccccc21 (stereo not drawn)	16.1	-26.7	81.4*!	1.1	3.4	41.5	17.0	-13.6
COC(=O)[C@]12C[C@H](CC(=O)N3CCCC3)C(=O)N(Cc3ccc(Cl)cc3Cl)C1=C[C@H](C(C)(C)C)O[C@@H]2C	·	·	·	12.9	·	·	·	·

From PubChem
